Shown are actives, neighbours in structure and some others; about 4.7% of the full set was active somewhere.
SKKanGAS inh: blocks kanamycin growth of S. pyogenes SKKanGAS strain. inhibition, % at 7.5 µM. AID 1662. 300,000 tested, 1.3% active. BacTiter-Glo, 6 h;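 active = mean replicate score, as percent of positive control median, at least 50; inconclusive = mean below 50 but one replicate at or above 50; inactive = mean and every replicate below 50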;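 note: strain carries kanamycin resistance gene driven by streptokinase promoter and grows in 40 µg/ml kanamycin; loss of luminescence reflects streptokinase promoter inhibition or plain growth inhibition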
TIM10 inh: TIM10 yeast growth inhibition | S. cerevisiae TIM10 strain growth, BacTiter-Glo luminescence, 24 h | inhibition, % at 10 µM | 330,000 tested, 1.4% active | AID 463195;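 active = inhibition of 40% or more at the single tested concentration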;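 note: wild-type TIM10 isogenic control strain grown at permissive 25 °C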
tim10-1 inh: growth inhibitors of tim10-1 mutant yeast; S. cerevisiae tim10-1 ts strain growth, BacTiter-Glo, 24 h; inhibition, % at 20 µM; 330,000 tested, 2.2% active; AID 463190;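 active = inhibition of at least 40%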;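 note: mutant grown at 25 °C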
PfHsp90 set2: growth inhibition of yeast expressing Plasmodium Hsp90. 310,000 tested, 0.32% active. inhibition, % at 9.4 µM. AID 504621. S. cerevisiae expressing PfHsp90, BacTiter-Glo ATP, 48 h; yeast lacking PDR1 and PDR3 efflux regulators;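 active = every replicate shows inhibition above about 80%, whatever the replicate mean, limit read from the data; inconclusive = mean inhibition reaches the set limit but some replicate falls short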
Calb FLC: C. albicans growth modulation with fluconazole; growth inhibition, % (no concentration beside the values); AID 1979; C. albicans CaCi-2 (fluconazole-resistant clinical isolate) + fluconazole, Alamar Blue growth, 48 h; 300,000 tested, 0.57% active;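 active = growth inhibition above about 58% in most replicates, limit read from the data, passing the limit was not always enough; inconclusive = exactly half the replicates above a set limit; inactive = most replicates below a set limit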;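 note: all wells also contain fluconazole at 8 µg/ml as a sub-toxic cotreatment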
tim23-1 inh: inhibits growth of tim23-1 mutant yeast; S. cerevisiae tim23-1 growth, BacTiter-Glo luminescence, 24 h; inhibition, % at 20 µM; 330,000 tested, 1.3% active; AID 463212;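 active = growth inhibition of the mutant yeast at or above 50%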;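 note: temperature-sensitive mutant grown at 25 °C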
tim10-1 conf: tim10-1 yeast growth inhibition, confirmed | shares compounds with tim10-1 inh | S. cerevisiae tim10-1 ts strain growth, BacTiter-Glo, 24 h | inhibition, % at 20 µM | 7,400 tested, 56% active;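 active = inhibition of yeast growth at or above a set limit in either of two repeat tests at 20 µM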;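 note: tim10-1 mutant grown at permissive 25 °C to find synthetic lethal compounds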
Numbers stand for hits; i = inactive; ? = inconclusive; nt = no result given.

SMILES	SKKanGAS inh	TIM10 inh	tim10-1 inh	PfHsp90 set2	Calb FLC	tim23-1 inh	tim10-1 conf
COc1cc(C(=O)OCC(=O)NC2CCCCCC2)ccc1OCC(C)C	i	i	i	nt	i	i	nt
CC(=O)c1sc(NC(=O)c2c(F)cccc2F)nc1-c1ccccc1	i	i	51.5	i	i	i	i
O=C(/C=C/c1cccs1)Nc1cccc(NC(=O)/C=C/c2cccs2)n1	i	i	40	i	i	i	i
O=C(Nc1ncc2c(n1)-c1ccccc1CC2)c1ccc(F)cc1	i	i	40	i	i	i	i
O=C(c1cc2ccccn2n1)N1CCN(c2cccc(C(F)(F)F)c2)CC1	i	i	i	i	i	i	nt
Cc1cc(C)c2c(ccc3ccccc32)n1	nt	nt	nt	i	nt	nt	nt
Clc1c(Cl)c(Cl)c2n[nH]nc2c1Cl	i	i	i	i	i	i	nt
CCOC(=O)/C(C#N)=C/c1c(N2CCN(c3ccccc3)CC2)nc2ccccn2c1=O	i	i	44	i	i	i	i
Cc1ccc(C(C)NC(=O)C23CC4CC(CC(C4)C2)C3)cc1 (stereo not given)	i	i	i	nt	i	i	nt
C=C1CCC[C@]2(C)C[C@H]3OC(=O)C(CNCCN(C)C)[C@H]3CC12 (stereo not given in full)	i	i	46	i	i	i	44
COCCn1c(-c2ccc(OC)cc2)cnc1SCC(=O)Nc1cccc2ccccc12	i	i	45	i	i	i	i
Cn1ncc(Cl)c1C(=O)NC1CCCC1	i	i	i	i	nt	i	nt
Cc1ccc(-c2ccc(OC(=O)c3ccc(=O)[nH]c3)c(C)c2)cc1	i	i	i	i	i	i	nt
N/C(=N\OC(=O)c1ccc(Cl)cc1)c1cccnc1	i	i	65	i	i	i	62
COc1ccc(NS(=O)(=O)c2cccc(C(=O)NCC(c3cccs3)N3CCOCC3)c2)cc1 (stereo not given)	nt	i	i	i	nt	i	nt
COc1ccc2ncccc2c1Cc1c(OC)ccc2ncccc12	nt	nt	nt	i	nt	nt	nt
O=[N+]([O-])c1cc(CN2CCN(c3cccc(C(F)(F)F)c3)CC2)c2cccnc2c1O	95	i	48	99	i	i	i
Oc1ccc(COCc2ccccc2)c2cccnc12	?	i	i	i	i	i	nt
Cc1cc(C)c(NC(=O)c2cccc3c2C(=O)N(C2CCCCC2)C3)c(C)c1	i	i	49	i	i	i	i
Cc1cccc(C)c1-n1c(C)cc(/C=N\NC(=O)CC(=O)NC2CCCCC2)c1C	i	i	41	i	i	i	i
CCCCCCCC(=O)N/N=C/c1ccc(Br)cc1	nt	i	54	i	i	i	i
Cc1ccc(NS(=O)(=O)c2cccc(C(=O)Nc3cccnc3)c2)c(C)c1	nt	i	i	i	nt	i	nt
Cc1ccccc1S(=O)Cc1ccc(C(=O)N2CCN(C(=O)c3ccco3)CC2)o1 (stereo not given)	i	i	i	i	i	i	nt
O=C(/C=C/c1cccc(Br)c1)N1CCN(c2ccccn2)CC1	i	i	42	i	i	i	i
Cc1cc(N2CCCC2)nc(N2C3CCC2CC(O)(c2ccc(F)cc2)C3)n1 (stereo not given)	i	i	i	nt	i	i	nt
SMILES	SKKanGAS inh	TIM10 inh	tim10-1 inh	PfHsp90 set2	Calb FLC	tim23-1 inh	tim10-1 conf
CCOC(=O)c1ccc(NC(=O)c2nn(CC)cc2Br)cc1	i	i	i	i	i	i	nt
Cc1occc1C(=O)/C(C#N)=C/c1ccc(O)c(Br)c1	i	i	i	i	i	i	nt
O=C(NC(=S)NCCC1=CCCCC1)c1cncc(Br)c1	i	i	42.1	i	i	i	i
CCCc1nc2ccc(NC(=O)c3cccs3)cc2c(=O)n1Cc1ccc(Cl)cc1	i	i	i	i	?	i	nt
CCOC(=O)C1=C(C)NC(C)=C(C(=O)OCC)C1C(=O)OCC(=O)NCCc1ccc(S(N)(=O)=O)cc1	i	i	i	nt	i	i	nt
c1coc(CNc2nc3ccccc3s2)c1	i	i	i	i	i	i	nt
CCCCC(=O)NC(c1ccccc1Cl)c1c(O)ccc2ccccc12 (stereo not given)	i	i	i	i	i	i	nt
CC(=O)N1CCN(C2=NC(=O)/C(=C/c3ccc(OS(=O)(=O)c4ccccc4)cc3)S2)CC1	i	i	i	i	i	i	nt
Cc1oc(-c2ccc(Cl)cc2)nc1CS(=O)CC(=O)NC1CCCCC1 (stereo not given)	i	i	40	i	i	i	33
O=C(N/N=C/c1ccc([N+](=O)[O-])o1)c1cc(-c2ccncc2)nc2ccccc12	i	i	i	i	i	i	nt
COc1ccc(CNC(=O)C2CCN(S(=O)(=O)c3ccc4c(c3)CC(C)N4C(=O)C3CC3)CC2)cc1 (stereo not given)	i	i	i	i	i	i	31
CC(=O)NN1C(=O)/C(=C/c2ccc(C(C)C)cc2)SC1=S	i	i	42.4	i	i	i	39.0
COc1ccc(Cl)cc1NC(=O)CN1CCC(n2nnc3cc(C)ccc32)CC1	?	i	i	i	i	i	i
COc1ccc(-c2cc(C(F)(F)F)nc(N3CCN(Cc4ccccc4)CC3)n2)cc1OC	i	i	46	i	i	i	i
Cn1c(NCCCO)nc2c(c1=O)C1(CCCCC1)Cc1ccccc1-2	nt	i	54	i	nt	i	38
O=S(=O)(Nc1nc(-c2sccc2Cl)cs1)c1cc(Cl)ccc1Cl	85	i	43	i	i	i	i
Cc1cc(/C=C(\C#N)C(=O)NCc2ccco2)c(C)n1C1CCCC1	i	i	45.6	i	i	i	i
CCCN(CC(=O)Nc1ccccc1C)C(=O)CCl	i	i	41	i	i	i	i
COC(=O)c1ccccc1NC(=O)c1sc(=S)n(C)c1N	i	i	46	i	nt	i	i
COc1ccc(S(=O)(=O)N2CCOCC2)cc1NC(=O)COC(=O)c1oc2ccccc2c1C	nt	i	i	i	nt	i	nt
COc1cccc(-c2nnc(SCN3C(=O)c4ccccc4C3=O)n2C)c1	i	i	41.6	i	i	i	33.0
O=C(NC(=S)Nc1ccc(Cl)c(C(=O)O)c1)c1ccc(OCc2ccccc2)cc1	i	i	i	i	i	i	nt
OCCN1CCN(CC/C=C2/c3ccccc3Sc3ccc(Cl)cc32)CC1	nt	i	44.3	i	nt	i	i
O=C(NCCOc1ccc(F)cc1)C1CCC(=O)N(CCc2ccccn2)C1 (stereo not given)	i	i	i	i	i	i	nt
CN1CCN(S(=O)(=O)c2cccc(C(=O)Oc3cccc(Br)c3)c2)CC1	i	i	41	i	i	i	i
